Results: PubChem BioAssay

Tested on: Noggin (protein binding on small-molecule microarray)
Test: Noggin binders on small-molecule microarray, primary screen, biochemical, 635/667 nm fluorescence (AID 1095);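 note: score merges 667 nm feature fluorescence with signal to noise over triplicate slides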
Details: 635 nm fluorescence, higher = more signal

| Compound | composite z-score |
| --- | --- |
| CCOC(=O)NN=C1C[C@@H](O)[C@@H](O)[C@@H]2[C@@H]3C(=O)N([C@@H](C)c4ccccc4)C(=O)[C@@H]3CC[C@@H]12 | 0.797 |
| COC(=O)[C@@H]1CC[C@H](C)[C@@H](c2ccc(C)cc2)N1C(=O)c1ccc(C=NO[C@@H](C)c2cn([C@H](CO)Cc3ccccc3)nn2)cc1 | 1.19 |
| O=C1CCCC=C1C(O)CCOC(c1ccccc1)(c1ccccc1)c1ccccc1 (stereo unspecified) | 0.547 |
| COC(=O)CC=C[C@@H](C)[C@@H]1C=C[C@H](O)[C@@H](CO)O1 | 0.381 |
| C[C@@H](ON=C1[C@H]2CCn3c(=O)n(-c4ccccc4)c(=O)n3[C@H]2[C@H](O)[C@@H]2O[C@H]12)c1cn([C@@H]2COC[C@H]2O)nn1 | 0.57 |
| CO[C@@H]1COC(=O)[C@H](CCSC)NC(=O)CC=C[C@@H](C)COC(=O)CCC[C@H]1C | 1.82 |
| COc1cccc([C@@H]2Oc3ccc(OC)cc3C(=O)[C@H]2O)c1 | 0.052 |
| C=CC1=C[C@H](O)[C@@H]2O[C@@H]2C12OCCCO2 | 0.412 |
| CCOC(=O)NN=C1C[C@@H](O)[C@@H](O)[C@@H]2[C@@H]3C(=O)N(Cc4ccccc4)C(=O)[C@@H]3CC[C@H]12 | 0.0448 |
| COC(=O)[C@@H]1CC[C@H](C)[C@@H](c2ccc(C)cc2)N1C(=O)c1ccc(C=NO[C@H](C)c2cn([C@H](CO)Cc3ccccc3)nn2)cc1 | 1.19 |
| COc1cc(O)c(C(=O)C=Cc2ccc3c(c2)OCO3)c(OC)c1 | 0.257 |
| CCOC(=O)[C@H](CC(C)C)NC(=O)CCC1CC(OC(=O)NCc2cccc3ccccc23)CC2(CCCC(COC(=O)NCC3CCCCC3)O2)O1 (stereo partly specified) | 0.895 |
| Cc1cc2c(c(=O)o1)[C@@H](O)[C@H]1O[C@H]1C2=O | 0.887 |
| Cc1ccc(S(=O)(=O)NC(CCc2ccccc2)CC(=O)C(C)(C)C)cc1 (stereo unspecified) | 0.409 |
| C[C@@H](c1ccccc1)N1C(=O)[C@H]2[C@H]3[C@H](O)[C@H](O)CC(=NO[C@@H]4O[C@H](CO)[C@@H](O)[C@H](O)[C@H]4O)[C@@H]3CC[C@H]2C1=O | 0.111 |
| CCN1C(=O)[C@@H]2[C@H]3C(=CC[C@@H]2C1=O)C1(OCCCO1)[C@H]1O[C@H]1[C@H]3O | 0.643 |
| CCOC(=O)[C@H](CC(C)C)NC(=O)CCC1CC(OC(=O)NCc2cccc3ccccc23)CC2(CCCC(COC(=O)NCCCN3CCCC3=O)O2)O1 (stereo partly specified) | 0.822 |
| CC(=O)OC[C@H]1OC(ON=CC[C@@H]2C=C[C@H](OC(C)=O)[C@@H](COC(C)=O)O2)[C@H](OC(C)=O)[C@@H](OC(C)=O)[C@@H]1OC(C)=O (stereo partly specified) | 0.612 |

| Compound | composite z-score |
| --- | --- |
| COc1ccc(O[C@@H]2[C@H](O)CO[C@@H]2C=Cc2ccccc2)cc1 | 0.135 |
| O=C1[C@H]2[C@H]3[C@H](O)[C@H](O)CC(=NOC[C@@H](O)COCc4ccco4)[C@H]3CC[C@H]2C(=O)N1C[C@@H]1CCCO1 | 0.759 |
| CC(C)=CCCC(C)=CCON=C1C[C@@H](O)[C@@H](O)[C@@H]2[C@@H]3C(=O)N(C(C)(C)C)C(=O)[C@@H]3CC[C@@H]12 | 0.386 |
| C#CCCCON=C1C[C@@H](O)[C@@H](O)[C@@H]2[C@@H]3C(=O)N(CCC(=O)OCC)C(=O)[C@@H]3CC[C@H]12 | 0.4 |
| C[C@H]1CC[C@H]2C(=O)O[C@H](COc3ccc(C(C)(C)C)cc3)CN2[C@@H]1c1ccc(Br)cc1 | -0.0084 |
| CC(C)=CCCC(C)=CCON=C1C[C@@H](O)[C@@H](O)[C@@H]2[C@@H]3C(=O)N(c4cccc(Oc5ccccc5)c4)C(=O)[C@@H]3CC[C@@H]12 | -0.283 |
| COc1ccc(O[C@H]2C=C[C@@H](c3ccccc3)O[C@@H]2COC(=O)CCC(C)=NOC(C)CN2CCCc3nc(C)c(C)cc32)cc1 (stereo partly specified) | 0.755 |
| COC(=O)[C@H](C)NC(=O)CCC1CC(OC(=O)NCc2cccc3ccccc23)CC2(CCCC(COC(=O)NCC(c3ccccc3)c3ccccc3)O2)O1 (stereo partly specified) | 0.661 |
| C=COC[C@@H]1CN2[C@@H](CC[C@@H](C)[C@@H]2c2ccc(Br)cc2)C(=O)O1 | -0.0482 |
| CCOC(=O)[C@H](CC(C)C)NC(=O)CCC1CC(OC(=O)NCc2cccc3ccccc23)CC2(CCCC(COC(=O)NCCC(C)C)O2)O1 (stereo partly specified) | 0.543 |
| CCOC(=O)[C@H](Cc1ccccc1)NC(=O)CCC1CC(OC(=O)NCCc2ccc(F)cc2)CC2(CCCC(COC(=O)NCCc3ccccc3OC)O2)O1 (stereo partly specified) | 0.955 |
| CO[C@H](C1CCCCC1)[C@H](C)C=CCC(=O)OCCCc1ccccc1 | -0.0107 |
| O=C1C[C@@H](O)[C@@H](O)[C@@H]2[C@@H]3C(=O)N(Cc4ccccc4)C(=O)[C@@H]3CC[C@@H]12 | 0.45 |
| CCN1C(=O)[C@H]2[C@H]3[C@H](O)[C@H](O)CC(=NOCC(C)C)[C@@H]3CC[C@H]2C1=O | 1.11 |
| COC(=O)CC=C[C@@H](C)[C@@H](C=NOC[C@H]1O[C@H](c2ccccc2)C=C[C@@H]1Oc1ccc(OC)cc1)OC | 0.0133 |
| CC(CCN1CCc2nc(-c3ccccc3)c(-c3ccccc3)cc2C1)=NOC[C@@H](O)[C@H]1O[C@@H]2OC(C)(C)O[C@@H]2[C@H]1O | 0.449 |
| O=C(NN=C1C[C@@H](O)[C@@H](O)[C@@H]2[C@@H]3C(=O)N(C4CCCCC4)C(=O)[C@@H]3CC[C@@H]12)OCc1ccccc1 | -0.248 |
| COc1ccc(O[C@H]2C=C[C@@H](c3ccccc3)O[C@@H]2CON=C(C)CCC(=O)OC[C@H]2O[C@H](c3ccccc3)C=C[C@@H]2Oc2ccc(OC)cc2)cc1 | -0.769 |
